The text below walks through data of the supplement of paper PMC9794691.

Test [1] has as its system H1975. In words: area under confluence curve of compound monotherapy; compare to DMSO control AUC of the same experiment (AUC (confluence x time, arbitrary)). An outline of the steps:
(§1)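 Adenocarcinoma lines were grown in RPMI 1640 with 10% FBS at 37 °C and 5% CO2, seeded at 20,000–30,000 cells/well in 48-well plates, and treated the next day with test compound alone at one dose: 1 uM or the highest dose giving <50% parental inhibition. Every 3–4 days the wells were washed with PBS and the drug was refreshed, and medium was drug-free from the DTP stage (10–21 days). IncuCyte tracked confluence until wells given only an EGFR inhibitor regrew. Area under the confluence curve was calculated in Prism, taking the median of triplicates where run, and set beside the vehicle value from the same experiment.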

Test [2] concerns HCC2279. The description is as above. In a few lines:
as §1

Test [3] has as its system HCC2935. Described as above. An outline of the steps:
as §1

Test [4] concerns HCC4006. Described as above. In a few lines:
as §1

The test system of test [5] is HCC827. The test is described as above. In a few lines:
as §1

The subject of test [6] is II-18. The description is as above. In a few lines: as §1
For test [7], the system named is H1975. The test is described as follows: area under confluence curve of osimertinib + compound combination regimen (DTP regrowth); compare to osimertinib-only DTP control AUC of the same experiment (AUC (confluence x time, arbitrary)). In a few lines: (§2)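 Two schedules were compared in EGFR-mutant NSCLC lines. In one, the EGFR inhibitor and a fixed-dose test compound were given together up to the persister stage (10–21 days), followed by drug-free medium. In the other, the inhibitor alone came first and the test compound second. Prism calculated the area under the IncuCyte confluence–time curve, taking the median of triplicates where these were available.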

Test [8] relates to HCC2279. Described as above. An outline of the steps: as §2
In test [9] the test system is HCC2935. The test is described as above. In a few lines: as §2
In test [10] the test system is HCC4006. The test is described as above. An outline of the steps: as §2
Test [11] deals with HCC827. The test is described as above. In a few lines:
as §2

Test [12] has as its system II-18. The description is as above. In a few lines:
as §2

Setting [13] is: 300 nM, DMSO control AUC in same experiment: 40085.
The mark [14] stands for this setting: 300 nM, DMSO control AUC in same experiment: 15413.
The mark [15] stands for this setting: 300 nM, DMSO control AUC in same experiment: 10921.

`Cn1cnc2c(F)c(Nc3ccc(Br)cc3Cl)c(C(=O)NOCCO)cc21` [Selumetinib]: the “area under confluence curve” value in the test with H1975 [1] (300 nM, DMSO control AUC in same experiment: 14522) came out at 17100; in the test with HCC2279 [2] (setting [13]) it was 37400; in the test with HCC2935 [3] (setting [14]), 17800; with HCC4006 [4] (setting [15]) it was 11800; with HCC827 [5] (300 nM, DMSO control AUC in same experiment: 48895) it was 45800; with II-18 [6] (300 nM, DMSO control AUC in same experiment: 18482), 15300.

For `CCN1CCN(Cc2ccc(Nc3ncc(F)c(-c4cc(F)c5nc(C)n(C(C)C)c5c4)n3)nc2)CC1` [Abemaciclib] + C=CC(=O)Nc1cc(Nc2nccc(-c3cn(C)c4ccccc34)n2)c(OC)cc1N(C)CCN(C)C [osimertinib], the “area under confluence curve” value came to 8980 in the test with H1975 [7] (test compound dose 100 nM, dosing schedule: sequential, osimertinib-only DTP control AUC in same experiment: 12533, DMSO control AUC in same experiment: 14522); 5060 in the test on H1975 [7] (test compound dose 100 nM, dosing schedule: upfront, osimertinib-only DTP control AUC in same experiment: 18969, DMSO control AUC in same experiment: 14522); 4410 in the test with HCC2279 [8] (test compound dose 100 nM, dosing schedule: sequential, osimertinib-only DTP control AUC in same experiment: 5698, DMSO control AUC in same experiment: 27284); 12700 in the test on HCC2279 [8] (test compound dose 100 nM, dosing schedule: upfront, osimertinib-only DTP control AUC in same experiment: 30623, DMSO control AUC in same experiment: 27284); 4760 in the test with HCC2935 [9] (test compound dose 100 nM, dosing schedule: sequential, osimertinib-only DTP control AUC in same experiment: 9121, DMSO control AUC in same experiment: 11459); 9300 in the test on HCC2935 [9] (test compound dose 100 nM, dosing schedule: upfront, osimertinib-only DTP control AUC in same experiment: 12748, DMSO control AUC in same experiment: 11459). Also, the “area under confluence curve” value in the test on HCC4006 [10] (test compound dose 100 nM, dosing schedule: sequential, osimertinib-only DTP control AUC in same experiment: 14882, DMSO control AUC in same experiment: 10921) turned out to be 8540; in the test on HCC4006 [10] (test compound dose 100 nM, dosing schedule: upfront, osimertinib-only DTP control AUC in same experiment: 18913, DMSO control AUC in same experiment: 10921), 4990; with HCC827 [11] (test compound dose 100 nM, dosing schedule: sequential, osimertinib-only DTP control AUC in same experiment: 18675, DMSO control AUC in same experiment: 48895) it was 6450; in the test with HCC827 [11] (test compound dose 100 nM, dosing schedule: upfront, osimertinib-only DTP control AUC in same experiment: 25542, DMSO control AUC in same experiment: 48895), 7890; with II-18 [12] (test compound dose 100 nM, dosing schedule: sequential, osimertinib-only DTP control AUC in same experiment: 3520, DMSO control AUC in same experiment: 13556), 1010; with II-18 [12] (test compound dose 100 nM, dosing schedule: upfront, osimertinib-only DTP control AUC in same experiment: 6532, DMSO control AUC in same experiment: 13556), 2540.

Turning to `O=C(NC[C@H](O)CN1CCc2ccccc2C1)c1ccnc(NC2CCC2)c1`, the “area under confluence curve” value turned out to be 20400 with H1975 [1] (300 nM, DMSO control AUC in same experiment: 20657); 25900 with HCC2279 [2] (setting [13]); 16200 in the test with HCC2935 [3] (setting [14]); 8430 with HCC4006 [4] (setting [15]); 45500 in the test with HCC827 [5] (300 nM, DMSO control AUC in same experiment: 43928); 8360 with II-18 [6] (300 nM, DMSO control AUC in same experiment: 7080).

On to `C[C@@H](Nc1cc(F)cc(F)c1)c1cc(C(=O)N(C)C)cc2c(=O)cc(N3CCOCC3)oc12`, for which the “area under confluence curve” value with H1975 [1] (1000 nM, DMSO control AUC in same experiment: 20657) amounted to 18600; with HCC2279 [2] (1000 nM, DMSO control AUC in same experiment: 29252), 24500; in the test on HCC2935 [3] (1000 nM, DMSO control AUC in same experiment: 13875), 10800; in the test on HCC4006 [4] (1000 nM, DMSO control AUC in same experiment: 16638), 13600; in the test with HCC827 [5] (1000 nM, DMSO control AUC in same experiment: 27404), 24900; with II-18 [6] (1000 nM, DMSO control AUC in same experiment: 18482), 11000.

Take `Cn1cc(CNCC2CCN(c3ncc(C(=O)NO)cn3)CC2)c2ccccc21` [Quisinostat] + C=CC(=O)Nc1cc(Nc2nccc(-c3cn(C)c4ccccc34)n2)c(OC)cc1N(C)CCN(C)C [osimertinib]: the “area under confluence curve” value in the test with H1975 [7] (test compound dose 10 nM, dosing schedule: sequential, osimertinib-only DTP control AUC in same experiment: 15943, DMSO control AUC in same experiment: 20657) worked out at 1750; with H1975 [7] (test compound dose 10 nM, dosing schedule: upfront, osimertinib-only DTP control AUC in same experiment: 27804, DMSO control AUC in same experiment: 20657), 5730; in the test with HCC2279 [8] (test compound dose 10 nM, dosing schedule: sequential, osimertinib-only DTP control AUC in same experiment: 20224, DMSO control AUC in same experiment: 29252) it was 6370; with HCC2279 [8] (test compound dose 10 nM, dosing schedule: upfront, osimertinib-only DTP control AUC in same experiment: 43517, DMSO control AUC in same experiment: 29252), 12400; with HCC2935 [9] (test compound dose 10 nM, dosing schedule: sequential, osimertinib-only DTP control AUC in same experiment: 6271, DMSO control AUC in same experiment: 13875) it was 6600; in the test on HCC2935 [9] (test compound dose 10 nM, dosing schedule: upfront, osimertinib-only DTP control AUC in same experiment: 10360, DMSO control AUC in same experiment: 13875), 6240. For the same compound, the “area under confluence curve” value with HCC4006 [10] (test compound dose 10 nM, dosing schedule: sequential, osimertinib-only DTP control AUC in same experiment: 21234, DMSO control AUC in same experiment: 16638) was found to be 5480; with HCC4006 [10] (test compound dose 10 nM, dosing schedule: upfront, osimertinib-only DTP control AUC in same experiment: 19238, DMSO control AUC in same experiment: 16638), 4030; with HCC827 [11] (test compound dose 10 nM, dosing schedule: sequential, osimertinib-only DTP control AUC in same experiment: 8266, DMSO control AUC in same experiment: 27404), 2780; in the test on HCC827 [11] (test compound dose 10 nM, dosing schedule: upfront, osimertinib-only DTP control AUC in same experiment: 13929, DMSO control AUC in same experiment: 27404) it was 4260; in the test with II-18 [12] (test compound dose 10 nM, dosing schedule: sequential, osimertinib-only DTP control AUC in same experiment: 21122, DMSO control AUC in same experiment: 7080), 426; in the test on II-18 [12] (test compound dose 10 nM, dosing schedule: upfront, osimertinib-only DTP control AUC in same experiment: 22894, DMSO control AUC in same experiment: 7080), 19200.

In the case of `COc1nn(C)cc1Nc1nccc(-c2c[nH]c3c(NC(=O)[C@@H](C)N4CCN(C)CC4)cccc23)n1`, the “area under confluence curve” value in the test with H1975 [1] (1000 nM, DMSO control AUC in same experiment: 15857) was determined as 17600; in the test on HCC2279 [2] (1000 nM, DMSO control AUC in same experiment: 14404) it was 15500; with HCC2935 [3] (1000 nM, DMSO control AUC in same experiment: 19215), 20800; with HCC4006 [4] (1000 nM, DMSO control AUC in same experiment: 18415), 18600; with HCC827 [5] (1000 nM, DMSO control AUC in same experiment: 21320), 19500; with II-18 [6] (1000 nM, DMSO control AUC in same experiment: 11834), 5850.
